Data published in PubChem BioAssay (NCI).
The panel holds about 79,000 compounds, 15% with a hit somewhere; the sample as a whole holds those more often. The source made the active and inactive calls. Cut-off read from the data, not from the text of the source: active = growth inhibition above about 70%; inactive = the rest.

Experiments:
[1] = NCI Yeast Anticancer Drug Screen. Data for the rad50 strain (AID 155);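 note: 0% = growth of vehicle-only cultures of the same strain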; conditions: S. cerevisiae rad50 strain growth inhibition; at 50.0 µM; hits give high values
In short: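 Compounds were tested on a yeast strain with an engineered DNA damage repair alteration; the reported value is growth inhibition normalised to vehicle treatment.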

[2] = NCI Yeast Anticancer Drug Screen. Data for the mec2-1 strain (AID 157); conditions: S. cerevisiae mec2-1 strain, at 50.0 µM, hits give high values
In short: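 Test agents were screened against the mec2-1 yeast strain, with defined DNA repair or cell cycle alteration. Growth was scored as inhibition against vehicle-only controls.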

[3] = NCI Yeast Anticancer Drug Screen. Data for the sgs1 mgt1 strain (AID 161);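 note: 0% = growth of cultures given vehicle only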; conditions: S. cerevisiae sgs1 mgt1 strain, at 50.0 µM, hits give high values
In short: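 Read-out: growth inhibition vs vehicle controls. Cells: mutant yeast strain deficient in DNA damage repair.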

[4] = NCI Yeast Anticancer Drug Screen. Data for the cln2 rad14 strain (AID 165);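 note: 0% = growth equal to vehicle treated cultures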; conditions: S. cerevisiae cln2 rad14 strain, at 50.0 µM, hits give high values
In short: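 Growth of compound-exposed yeast (cln2 rad14 genotype) measured and expressed as inhibition relative to vehicle.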

[5] = NCI Yeast Anticancer Drug Screen. Data for the bub3 strain (AID 167); conditions: S. cerevisiae bub3 mutant strain, at 50.0 µM, hits give high values
In short: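 Growth of a checkpoint-deficient yeast mutant is measured after compound exposure. Values represent inhibition relative to vehicle.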

[6] = NCI Yeast Anticancer Drug Screen. Data for the mlh1 rad18 strain (AID 175); conditions: S. cerevisiae mlh1 rad18 strain growth inhibition; at 50.0 µM; hits give high values
In short: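 In this whole-cell yeast screen, a strain with altered DNA damage repair is challenged with compound, and its growth is measured against matched vehicle-treated controls.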

Measured: growth inhibition

O=C(OCC(Cl)(Cl)Cl)N1[C@@H]2C=C[C@@H](N1C(=O)OCC(Cl)(Cl)Cl)[C@@]13CCCCC21O3 (stereo not given in full)
inactive: [1] -55.7% | [2] 5.15% | [3] 0.45% | [4] 1.8% | [5] -4.95% | [6] 1.65%

CC(=O)c1c(-c2ccc(Cl)cc2)c(-c2ccc(Cl)cc2)nn(CCNC(C)C)c1=O
active: [1] 96.7% | [2] 98.4% | [3] 95.8% | [4] 88.9% | [5] 80.5% | [6] 95%

C=C1CC[C@H]2C(=O)OC(c3ccoc3)C[C@]2(C)C/C=C\C=C/1C(=O)OC (stereo not given in full)
inactive: [1] -10.8% | [2] -11.7% | [3] -19.8% | [4] -6% | [5] -27.2% | [6] -22.6%

O=C1c2ccccc2C(C(c2ccccc2)c2ccccc2)c2ccccc21
inactive: [1] -22% | [2] -18.6% | [3] -28.9% | [4] 8.45% | [5] 5.25% | [6] -14%

Cc1[nH]c(=O)nc(N/N=C/c2ccc(Cl)cc2)c1C(=O)Nc1ccc(Cl)cc1
inactive: [1] -5.35% | [2] 16.4% | [3] -3.9% | [4] 1.65% | [5] -34.4% | [6] -12.5%

OCC(O)C(O)C(O)C(c1ccc(Cl)cc1)c1ccc(Cl)cc1 (stereo not given)
inactive: [1] -16.4% | [2] 0.65% | [3] -23% | [4] 5.35% | [5] 2.25% | [6] 35%

O=C(NCO)NCOCn1c(=O)n(CO)c(=O)n(CO)c1=O
inactive: [1] 5.05% | [2] -22.6% | [3] -2.5% | [4] 29.9% | [5] 9.7% | [6] -15.9%

CCOCC(=O)O
inactive: [1] -15.1% | [2] -1.25% | [3] 9.15% | [4] -32.2% | [5] 39.2% | [6] -1.25%

CC1(CBr)COC(c2ccccc2)(c2ccccc2)OC1
inactive: [1] 18.1% | [2] -2.4% | [3] 20.6% | [4] -31.4% | [5] -22.2% | [6] 28.5%

C=C1C(=O)OC(CCCCCCCCCCCCCC(C)=O)[C@H]1C(=O)O (stereo not given in full)
inactive: [1] 10.2% | [2] -9.75% | [3] 22.1% | [4] 4.85% | [5] -10.9% | [6] 9.8%

CNC(=S)SC(=S)NC
inactive: [1] 14.6% | [2] 8.3% | [3] -4.55% | [4] -20.4% | [5] -1.75% | [6] 4.75%

CC(=O)C(CCC#N)(CCC#N)C(=O)Nc1ccccc1
inactive: [1] -9% | [2] 10.5% | [3] 3.35% | [4] -6% | [5] -2.05% | [6] -21.5%

CC[N+](C)(CC)Cc1ccccc1[N+](=O)[O-]
inactive: [1] -32.8% | [2] -47.3% | [3] -25.9% | [4] 2.85% | [5] -38.8% | [6] -28.6%

COc1ccc(Cc2cc(N=O)c(OC)cc2O)cc1
inactive: [1] -12.4% | [2] -7.3% | [3] 1.15% | [4] -21.5% | [5] -3.6% | [6] -10.7%

CCN(CC)CCCN1CC(=O)N2CCCCN2C(=O)C1
inactive: [1] 28.8% | [2] -3.6% | [3] 13.4% | [4] 6.15% | [5] 3.05% | [6] 8.9%

O=C(Nc1ccccc1)Oc1cccc(-c2ccc(-c3ccccc3)cc2)c1
inactive: [1] 29.4% | [2] 6.5% | [3] 33.7% | [4] 18.9% | [5] 49.5% | [6] 18.2%

COc1ccc(C(=O)N/N=C/c2ccccc2Cl)cc1
inactive: [1] 1% | [2] 0.45% | [3] 19.1% | [4] -10.6% | [5] 19.4% | [6] 18.4%

c1ccc(/N=C2\c3ccccc3CN2c2ccccn2)nc1
inactive: [1] -21.9% | [2] 3.75% | [3] -7.6% | [4] -3.75% | [5] 9% | [6] -1.35%

CSCCC(NC(=O)c1cnc2ccccc2n1)C(=O)O (stereo not given)
inactive: [1] -4.55% | [2] 2.6% | [3] 11.2% | [4] 5.55% | [5] 14.7% | [6] -17.1%

CC(=O)OCC(=O)[C@@]1(O)CC[C@H]2[C@@H]3CCC4=CC(=O)CC[C@]4(C)[C@H]3[C@@H](O)C[C@@]21C
inactive: [1] -20.6% | [2] -17.4% | [3] -3.2% | [4] -20.3% | [5] -23.1% | [6] -38.5%

CC(C)C1NC(=O)c2ccccc2S1 (stereo not given)
inactive: [1] 27.8% | [2] -15.9% | [3] -3.55% | [4] 26.1% | [5] 10.7% | [6] 44%

O=C(Cl)C1CC=C2c3ccccc3CCC2C1C(=O)Cl (stereo not given)
inactive: [1] 0.85% | [2] 19.1% | [3] 8.1% | [4] -3.05% | [5] 15.1% | [6] -5.5%

COc1cc(C2CC(C)(OC)Oc3cc4c(cc32)OCO4)cc(OC)c1OC (stereo not given)
inactive: [1] 42.5% | [2] -2.6% | [3] 2.7% | [4] 19.8% | [5] 19.3% | [6] 20.2%

CCOC(=O)c1ccc(NC(=O)/C=C/C(=O)O)cc1
inactive: [1] -20.2% | [2] -17.9% | [3] -2.9% | [4] -3.3% | [5] -9.7% | [6] -15.3%

Cc1ccc(C(=O)C2=CN=C3C(=O)N(c4ccccc4)N(C)C3(C)C2=N)cc1 (stereo not given)
inactive: [1] -4.65% | [2] 36.7% | [3] 11.2% | [4] 1.1% | [5] 4.9% | [6] 36.1%

O=c1[nH]c(Nc2ccc(F)c(Cl)c2)nc2nc[nH]c12
inactive: [1] 4.4% | [2] 6.85% | [3] 4.6% | [4] -4.75% | [5] 2.55% | [6] -23.7%

O=c1oc2ccccc2cc1CCBr
inactive: [1] 16.4% | [2] 11.4% | [3] -6.1% | [4] -3.3% | [5] -9.2% | [6] -8.05%

CC(=N\N=C\c1ccccn1)/C(C)=N/N=C(C)/C(C)=N/N=C/c1ccccn1
inactive: [1] 29.1% | [2] 17.9% | [3] 7.9% | [4] 11.4% | [5] 1.95% | [6] -23.1%

O=C(Cc1nc2ccc(C(=O)c3ccccc3)cc2[nH]c1=O)C(=O)Nc1ccc(Br)cc1
inactive: [1] -27.6% | [2] -28.9% | [3] -2.65% | [4] -9.4% | [5] -3.3% | [6] -3.7%

COc1ccc(/C=C2\CCCC3=C2NC(=S)NC3c2ccc(OC)cc2)cc1 (stereo not given)
inactive: [1] 24.8% | [2] 21.4% | [3] -6.35% | [4] 5.9% | [5] -1.95% | [6] -37.4%

O=C(c1ccc(Br)cc1)C1SC2(C(=O)c3ccc(Br)cc3)SC(C(=O)c3ccc(Br)cc3)C(C(=O)c3ccc(Br)cc3)SC2(C(=O)c2ccc(Br)cc2)SC1C(=O)c1ccc(Br)cc1 (stereo not given)
inactive: [1] -8.8% | [2] 3.75% | [3] -17.4% | [4] -11.9% | [5] -2.95% | [6] -24.4%

O=C1NC(=S)N(c2ccccc2)C1=O
inactive: [1] -19.4% | [2] -7.65% | [3] -24.2% | [4] -30.2% | [5] -2.5% | [6] -11.8%

O=c1[nH]c(Nc2nc3ccccc3[nH]2)nc(O)c1-c1ccccc1
inactive: [1] -2.85% | [2] -14% | [3] -23.2% | [4] -6.7% | [5] -6.05% | [6] -28.6%

O=C(O)c1ccc([N+](=O)[O-])cc1Cl
inactive: [1] -11.9% | [2] -10% | [3] -1.55% | [4] 8.15% | [5] -3.25% | [6] -7.55%

CN(/N=C\c1ccc2ccccc2c1)C1=NCCCCN1
inactive: [1] -2.05% | [2] -5.45% | [3] -27.6% | [4] -37% | [5] -0.1% | [6] 1.6%

COc1ccc2ccccc2c1CN1CCOCCOCCN(Cc2c(OC)ccc3ccccc23)CCOCCOCC1
inactive: [1] -18.1% | [2] -34.5% | [3] -23.4% | [4] -28.1% | [5] 5.75% | [6] -29.4%

COc1ccc(/C=N/NC(=O)/C(C#N)=C/c2ccc(OC)cc2)cc1
inactive: [1] 23.1% | [2] 19.1% | [3] 3.7% | [4] -11.5% | [5] 19.4% | [6] 16.4%

CCCC(C)(O)C(C)(C)C (stereo not given)
inactive: [1] 6.85% | [2] 8.65% | [3] 8% | [4] 11.7% | [5] 28.8% | [6] -2.15%

O=[N+]([O-])c1cc(Br)ccc1N1CCCCC1
inactive: [1] -3.15% | [2] -3.55% | [3] 2.25% | [4] -18.1% | [5] 17.9% | [6] -20.8%

COc1cc(C2c3cc4c(cc3OC(N3CCCC3)C2C)OCO4)cc(OC)c1OC (stereo not given)
inactive: [1] 22.4% | [2] -0.5% | [3] -2.9% | [4] 5.75% | [5] 3.1% | [6] 6.55%
